# Article PMC7819943, “Rice protein-binding microarrays: a tool to detect cis-acting elements near promoter regions in rice”
# The full ranking holds about 68,000 sequences; the median of “fluorescence intensity (a.u.)” is about 9,100, and the highest 2% start at about 16,000. This is one part of a sample in which the highest values are shown more often than they occur.
# Target: OsWRKY34 (Oryza sativa, UniProt Q0JBA9 1-250)
# Assay: protein-binding microarray (RPBM); PBS, 2% BSA, 51.3 ng/ul salmon testes DNA, 50 uM zinc acetate, 200 nM TF, 25 C, 1 h; high values mean tight binding
# Details: protein: recombinant; tags: N-terminal polyhistidine and DsRed monomer fusion (pET32a); label: CyDye5-dUTP incorporated in the synthesized complementary strand; 3' TTTTT single-stranded linker to array surface; dsDNA, one strand shown
# Procedure, shortened: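 An Axon 4000B scanner gave the binding signal as per-feature fluorescence intensity in arbitrary units. This followed washing of a custom Agilent array that had been incubated for 1 h at 25 °C with 200 nM protein in PBS, 2% BSA, salmon testes DNA and 50 µM zinc acetate. The proteins were transcription factors fused at the N-terminus to polyhistidine and DsRed, expressed in E. coli BL21-CodonPlus and purified on Ni–NTA.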
# Chain of OsWRKY34 (Q0JBA9 entry or part of it): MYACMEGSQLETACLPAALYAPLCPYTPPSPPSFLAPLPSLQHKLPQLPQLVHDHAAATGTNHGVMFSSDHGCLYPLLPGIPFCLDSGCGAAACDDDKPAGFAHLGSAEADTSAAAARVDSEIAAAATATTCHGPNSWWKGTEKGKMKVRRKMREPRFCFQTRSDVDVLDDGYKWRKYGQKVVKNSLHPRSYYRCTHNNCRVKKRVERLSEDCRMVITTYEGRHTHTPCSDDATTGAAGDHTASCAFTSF
row,Sequence,binding signal
1,GCAACTGATAGACTAACTTGTCCGGTCCTGTTTTGGAATCCGGAGTCACCTAGTGCAG,10200 fluorescence intensity (a.u.)
2,GGATGCTCTTGTGTTCTTGTTGTTGATTTGTATTGTGGATCGGAGTCACCTAGTGCAG,8240 fluorescence intensity (a.u.)
3,TAAGACGTTTTGACTTTGGTCAAACTGTTTGGTCAAAGTCCGGAGTCACCTAGTGCAG,10600 fluorescence intensity (a.u.)
4,GCGGGCGGCAGCGCGGTGGGGCGGTGGCGGTGGTGGCGGCCGGAGTCACCTAGTGCAG,9980 fluorescence intensity (a.u.)
5,CCAAGCGCCCGCCGCCTCGCTCCCTCCTCTTCCTTGACCTCGGAGTCACCTAGTGCAG,35200 fluorescence intensity (a.u.)
6,GGCTGTTGTTTTTCCTTGTTATTCTTTCAGTAAGATATTTCGGAGTCACCTAGTGCAG,12800 fluorescence intensity (a.u.)
7,CTTTTCTTTTCAATTTTTTGAGCGTTGACCATACTTAAATCGGAGTCACCTAGTGCAG,14800 fluorescence intensity (a.u.)
8,GACGCCGTTGACTTTTTGACCAACGTTTGACCTTTCGTCTCGGAGTCACCTAGTGCAG,31400 fluorescence intensity (a.u.)
9,GTGTGGTCGTCGTGTCGGCGGCGGCGGCGGCGGCGGGAGGCGGAGTCACCTAGTGCAG,14300 fluorescence intensity (a.u.)
10,TTGCATTTTTGACTGTTTGCGTTGACTCCCTCACTTCTTCCGGAGTCACCTAGTGCAG,16400 fluorescence intensity (a.u.)
11,CCCAACCTCGCCGTCGCCGTCGCCGTCGCCGCCGTCTCCGCGGAGTCACCTAGTGCAG,10000 fluorescence intensity (a.u.)
12,GAAGCCATATCATCTTAATTGTTTTTAGCTCTTCTCTCATCGGAGTCACCTAGTGCAG,10300 fluorescence intensity (a.u.)
13,TTGTGCTGGTTTTGGTTTTGGTTTTGGGTTGCATGTATGTCGGAGTCACCTAGTGCAG,9790 fluorescence intensity (a.u.)
14,TAAATATTTGACACCGTTGACTTTTTACACATATTTGACCCGGAGTCACCTAGTGCAG,35100 fluorescence intensity (a.u.)
15,CCGGGTGGAGGGCGGGGAAGCGGCGGCGGAACTCCGGGCTCGGAGTCACCTAGTGCAG,8490 fluorescence intensity (a.u.)
16,TTTCCGTACTAAATTTTGTTCATTCGTTTTATTTATTTTTCGGAGTCACCTAGTGCAG,17100 fluorescence intensity (a.u.)
17,TATCGTCCGGTGCTCCTCGTCCATGTCAACAGCTACCATACGGAGTCACCTAGTGCAG,9850 fluorescence intensity (a.u.)
18,TACTGCCGTCGCCGTCGCCCCACGTTTCCTTCTCCAGTTTCGGAGTCACCTAGTGCAG,8300 fluorescence intensity (a.u.)
19,ATCAAAGTTGCTGGGGTTAATTTGGGTTCTTGGTTGTGAACGGAGTCACCTAGTGCAG,15600 fluorescence intensity (a.u.)
20,CCGCTCGTCTTCCACTGCAGCCCAGCTCCCGTTCTTTCAACGGAGTCACCTAGTGCAG,16500 fluorescence intensity (a.u.)
21,TTTTTTTATTCGTGTCTGAAAATCATTTCCGATATCCGGTCGGAGTCACCTAGTGCAG,8470 fluorescence intensity (a.u.)

row,Sequence,binding signal
1,GCTACACCGCACCCACCACAGCCAGACTTGAACTTGTTGACGGAGTCACCTAGTGCAG,8950 fluorescence intensity (a.u.)
2,AGATGCCTCGTGCTAGGTTTGATTGGTTGGTTGGTTGGTACGGAGTCACCTAGTGCAG,19400 fluorescence intensity (a.u.)
3,GGAGGGGCGGGGTGGCGCGGCGAGGCCGGCGACAAGGCCGCGGAGTCACCTAGTGCAG,9130 fluorescence intensity (a.u.)
4,GGGGTTTTTCTTATGTTAGTATATGTGTGGGATGTGTGAACGGAGTCACCTAGTGCAG,16800 fluorescence intensity (a.u.)
5,GACTTGATTTTTTTTCTTAATTTGACCTTTTAATTTCAAACGGAGTCACCTAGTGCAG,8080 fluorescence intensity (a.u.)
6,GTTTGTAACGTATTTTAGCTCGCTTTATAACGGGGCAGTTCGGAGTCACCTAGTGCAG,8160 fluorescence intensity (a.u.)
7,TGAACGCTTCCCTGTGTTTGTGGTTACTGCCTTACTGGTTCGGAGTCACCTAGTGCAG,9210 fluorescence intensity (a.u.)
8,AGCACCTACGGCGGCGTCTTCTCCTACTGCCTACCGCCGACGGAGTCACCTAGTGCAG,9000 fluorescence intensity (a.u.)
9,GTTGACGGGGTTTGTGAGGTGTGGCGGTGACTTGGAAAGACGGAGTCACCTAGTGCAG,10100 fluorescence intensity (a.u.)
10,GGTCGCCGGATCGCGGGAGGGAGGGAGGGAGGGAGGGAGGCGGAGTCACCTAGTGCAG,14100 fluorescence intensity (a.u.)
11,TGTTATGCAAATGTGCAAATGCAAAAGTTGGCCGCAAGAACGGAGTCACCTAGTGCAG,17600 fluorescence intensity (a.u.)
12,CACTCGCCACCGCCGCCCACCCGCAACTGCCGCCGACTCCCGGAGTCACCTAGTGCAG,10800 fluorescence intensity (a.u.)
13,GGTCATACTCTCTTCGTCCCATTTAATGTACAATCATGCTCGGAGTCACCTAGTGCAG,8860 fluorescence intensity (a.u.)
14,ATATACTACCTCCATATTTTAATGTATGACGCCGTTGACTCGGAGTCACCTAGTGCAG,8860 fluorescence intensity (a.u.)
15,ATTCTCAAATACCACTCGGGCCCACATGTCAGCCTTACTCCGGAGTCACCTAGTGCAG,8200 fluorescence intensity (a.u.)
16,AGGTTATAAGACGTTTTGACTTTGGTTAAAGTCAAACTACCGGAGTCACCTAGTGCAG,9600 fluorescence intensity (a.u.)
17,GGGGTGGTGGTGGTGGCGGCGGCAGTGTTGTTGGTCGCCGCGGAGTCACCTAGTGCAG,13500 fluorescence intensity (a.u.)
18,GTCCCTAAATATTTGACGCCGTTGACTTTTTTAAACATGTCGGAGTCACCTAGTGCAG,28500 fluorescence intensity (a.u.)
19,GCCCTCGTCGTCGTCCGACCACCCGATCCCGACGAGAACCCGGAGTCACCTAGTGCAG,8690 fluorescence intensity (a.u.)
20,GAGGAGGGACTCGGGGCGGGAGGAAGACGGCGAGGAGGGGCGGAGTCACCTAGTGCAG,16500 fluorescence intensity (a.u.)
21,TGTTTGCACCTTATTACGGTTCTGCGCGCTCTCTCTCTCGCGGAGTCACCTAGTGCAG,8560 fluorescence intensity (a.u.)

row,Sequence,binding signal
1,GGCAACCACGTAATTCCCTCCCTTTTCAGTTACTCATCAACGGAGTCACCTAGTGCAG,9620 fluorescence intensity (a.u.)
2,TAACACCGTTGACTTTTTAGCTCATGTTTGACCATTCGTCCGGAGTCACCTAGTGCAG,27400 fluorescence intensity (a.u.)
3,AATGTTTGACGCCGTTGACTTTTTTAAACATGTTTGACCACGGAGTCACCTAGTGCAG,42500 fluorescence intensity (a.u.)
4,ATTTTAATTAATCTCGTGTTGGGTTCTTATATGGTTTTTCCGGAGTCACCTAGTGCAG,8350 fluorescence intensity (a.u.)
5,AGTGTTAATCTTACTCCTTGTTGTATATTGCTAAGTTTTTCGGAGTCACCTAGTGCAG,12900 fluorescence intensity (a.u.)
6,AAGTTATAAGATGTTTTGACTTTGGTCAAAGTCAAACTGCCGGAGTCACCTAGTGCAG,14600 fluorescence intensity (a.u.)
7,GAGTGGGTGTGGGTTTTCTAGTGGGCAGATTTAGTTTTAACGGAGTCACCTAGTGCAG,17200 fluorescence intensity (a.u.)
8,GCAGCCCTCAATTTCTATGGCGATCGCCTCTGCTTCGTCGCGGAGTCACCTAGTGCAG,8440 fluorescence intensity (a.u.)
9,TCCTTCCATCTCTCTGCTCACTTCACTTCACCTTCCAATGCGGAGTCACCTAGTGCAG,9020 fluorescence intensity (a.u.)
10,ACGAACCTAAGCACTTCCAAATCAAATCAATCAAAGCTCTCGGAGTCACCTAGTGCAG,56100 fluorescence intensity (a.u.)
11,ATCCTCATATCGTGTATCCGTATTCGTATCCCCGTATTTGCGGAGTCACCTAGTGCAG,8230 fluorescence intensity (a.u.)
12,TTTTGCGCGGATGGCCCTTTACTTTTCCCCTCTTGTCCTCCGGAGTCACCTAGTGCAG,10400 fluorescence intensity (a.u.)
13,TTTTGTTCGCTACTATAGGCCCACACGTCTGTGCCCATGGCGGAGTCACCTAGTGCAG,8660 fluorescence intensity (a.u.)
14,CTGGCGAGCAGAGCAGGGGAGGGGAGGGGAGGGGATCGGGCGGAGTCACCTAGTGCAG,14200 fluorescence intensity (a.u.)
15,TCCGTTTCGAAATGCTTGACGCCGTTGACTTTTTTAAACACGGAGTCACCTAGTGCAG,19400 fluorescence intensity (a.u.)
16,CGCACTGGCGGGGCTTGGAGCTGGGGTTTCTAGGGTTTGGCGGAGTCACCTAGTGCAG,8980 fluorescence intensity (a.u.)
17,ACTAACGAAATTACTACTTCGTAGGGGTAGGGGTGGCGTGCGGAGTCACCTAGTGCAG,9370 fluorescence intensity (a.u.)
18,TCCGTCTGTCTATAGCTACTATTAAAGGAGGGGAGGCTCTCGGAGTCACCTAGTGCAG,8130 fluorescence intensity (a.u.)
19,TTGCAGTATCCCGGTTGCCCACCTTTCATGGTCCATCACCCGGAGTCACCTAGTGCAG,8490 fluorescence intensity (a.u.)
20,TTTCATGTTCGTGAAAATTATACATTTTATATGCGCCTTTCGGAGTCACCTAGTGCAG,8720 fluorescence intensity (a.u.)
21,AGGAGGAGGAGGAGGAGGAGGAGGAGGCGGTGGGAGGGATCGGAGTCACCTAGTGCAG,14800 fluorescence intensity (a.u.)

row,Sequence,binding signal
1,TCAACTCCTCCCTGAGTCTAGTCCCGATCCGCCGTTGACCCGGAGTCACCTAGTGCAG,13000 fluorescence intensity (a.u.)
2,AATACTACCTCCGTTTTAAAATGTTTGACGCCGTTGATATCGGAGTCACCTAGTGCAG,8440 fluorescence intensity (a.u.)
3,CTCTCTCTCTCTCTCTCTCTCTGCTGTTTTCTGTATCTGACGGAGTCACCTAGTGCAG,10100 fluorescence intensity (a.u.)
4,AAATTAACCACACTCGCGCCGCCATTCTCTTCTTCTTCTTCGGAGTCACCTAGTGCAG,20600 fluorescence intensity (a.u.)
5,GCGGGCTGTTTTTTTCTTGCGGTTTGGTTTGGGATTTCTGCGGAGTCACCTAGTGCAG,17400 fluorescence intensity (a.u.)
6,CTGGATCTCCTCTCTCTCTCTCTCTCTCTGTCCTTCTTCTCGGAGTCACCTAGTGCAG,10800 fluorescence intensity (a.u.)
7,GTCTCGCTTTCTCTCTCTAGGGTTTTTCCCCACTTTCGTTCGGAGTCACCTAGTGCAG,13700 fluorescence intensity (a.u.)
8,CTGTTGGTCAATCGCCGAACTTACCGCCGCGCCGGCCATGCGGAGTCACCTAGTGCAG,9410 fluorescence intensity (a.u.)
9,GCCTCGCCCTCGCGTCGTCACCTCTCGCCATGGCCCACTACGGAGTCACCTAGTGCAG,9950 fluorescence intensity (a.u.)
10,TTAACTGCAACCATAAGTTTCTGCGCCTAACTTTGATCGTCGGAGTCACCTAGTGCAG,8850 fluorescence intensity (a.u.)
11,AGAGTTTGGCATACTCCTACGTATCATTGTCGACCTTTAGCGGAGTCACCTAGTGCAG,8340 fluorescence intensity (a.u.)
12,CCACACCACAGTCGCCTCTCTCCTCTTTCACCGAGAAGCGCGGAGTCACCTAGTGCAG,8150 fluorescence intensity (a.u.)
13,CTGCCACGTCACATTTGCCGCCCTCTGGGAGGGCGATTTTCGGAGTCACCTAGTGCAG,8580 fluorescence intensity (a.u.)
14,ACTATTGACTTTTTTTCTATGTTAGACCATTCATTTTATTCGGAGTCACCTAGTGCAG,12300 fluorescence intensity (a.u.)
15,CCCTTTCCTTTTCTTTTTTTTTCTCATTTTATCCACAATTCGGAGTCACCTAGTGCAG,9870 fluorescence intensity (a.u.)
16,AGAGGGAGTATTATGTTTATGCTTTTAATTTTTCACTTTGCGGAGTCACCTAGTGCAG,9150 fluorescence intensity (a.u.)
17,AATTTTTATATTGTTGACCTGCAGATCCTTATGTTGGACTCGGAGTCACCTAGTGCAG,8260 fluorescence intensity (a.u.)
18,GCCAACCGCATGCCGTCCCCGATGCCGCCCGCCGTCAACCCGGAGTCACCTAGTGCAG,8290 fluorescence intensity (a.u.)
19,AACTCTTTCTGCCCACTTCCTCAACCCATGCTTATCTACCCGGAGTCACCTAGTGCAG,8240 fluorescence intensity (a.u.)
20,CCATCGCTGTCGCCAATTTATATTCTTTCTTAATCTCGACCGGAGTCACCTAGTGCAG,9220 fluorescence intensity (a.u.)
21,TAATGTATAACGCCGTTAACTTTTTAACAAACGTTTGACCCGGAGTCACCTAGTGCAG,8430 fluorescence intensity (a.u.)
